Source: PubChem BioAssay (NCI)
The panel holds about 83,000 compounds, 20% with a hit somewhere; the sample as a whole holds those more often.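 Growth was measured after 48 h exposure to one concentration of compound in 96-well plates. Values under 10 count as active.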 Unmarked numbers belong to inactive results. Calls of active or inactive are those of the source.

Experiments:
Experiment in all cases: NCI-60 one-dose screen, 48 h (100 = growth as untreated, 0 = no growth, -100 = all killed)
Details in all cases: 10 µM unless noted
[1] = tested on: DU-145 prostate
[2] = tested on: K-562 leukemia
[3] = tested on: MALME-3M melanoma
[4] = tested on: MDA-MB-231 breast
[5] = tested on: RXF 393 renal
[6] = tested on: SF-268 CNS
[7] = tested on: SF-295 CNS
[8] = tested on: SF-539 CNS
[9] = tested on: UACC-257 melanoma
[10] = tested on: M14 melanoma
[11] = tested on: HCT-15 colon
[12] = tested on: HT29 colon
[13] = tested on: SNB-75 CNS
[14] = tested on: SNB-19 CNS
[15] = tested on: U251 CNS
[16] = tested on: PC-3 prostate
[17] = tested on: SK-MEL-5 melanoma
[18] = tested on: UACC-62 melanoma
[19] = tested on: LOX IMVI melanoma
[20] = tested on: SK-MEL-28 melanoma

COc1cc(N2C(=O)c3nccnc3C2=O)cc(OC)c1OC
growth [1]: 115% | growth [2]: 98.1% | growth [3]: 96% | growth [4]: 93.1% | growth [5]: 126% | growth [6]: 111% | growth [7]: 110% | growth [8]: 119% | growth [9]: 105% | growth [10]: 91.8% | growth [11]: 104% | growth [12]: 99.8% | growth [13]: 103% | growth [14]: 106% | growth [15]: 97.5% | growth [16]: 98.7% | growth [17]: 111% | growth [18]: 114% | growth [19]: 106% | growth [20]: 108%

c1cc2ccc3cc2cc1CNCCOCCNCc1ccc2ccc(cc2c1)CNCCOCCNC3
growth [1]: -29.3% (active) | growth [2]: 6.81% (active) | growth [3]: -64.5% (active) | growth [4]: -53.8% (active) | growth [5]: -40.1% (active) | growth [6]: -55.5% (active) | growth [7]: 14.5% | growth [8]: -53.4% (active) | growth [9]: 25.5% | growth [10]: 89.6% | growth [11]: 96.7% | growth [12]: -34.3% (active) | growth [13]: -98.7% (active) | growth [14]: -21.8% (active) | growth [15]: -20.4% (active) | growth [16]: -38.1% (active) | growth [17]: 1.54% (active) | growth [18]: -52.8% (active) | growth [19]: -25.3% (active) | growth [20]: -8.69% (active)

COc1cc(C2CC(=O)Nc3c2c(C)nn3-c2nc3ccccc3[nH]2)c(OC)c2c1OCO2 (stereo not given)
growth [1]: 88.5% | growth [2]: 17.2% | growth [3]: 73.9% | growth [4]: 73.4% | growth [5]: 73.2% | growth [6]: 71% | growth [7]: 36.9% | growth [8]: 78.4% | growth [9]: 85.5% | growth [10]: 52.1% | growth [11]: 40.2% | growth [12]: 95% | growth [13]: 31.1% | growth [14]: 71.4% | growth [15]: 67.8% | growth [16]: 71.3% | growth [17]: 56.9% | growth [18]: 55.5% | growth [19]: 82.1% | growth [20]: 75.8%

COc1cc(/C=C/C(=O)c2cccc(-n3cc(-c4ccccc4)[nH]c3=O)c2)ccc1O
growth [1]: 81.1% | growth [2]: 20.9% | growth [3]: 90.8% | growth [4]: 90.3% | growth [5]: 20% | growth [6]: 66.5% | growth [7]: 65.7% | growth [8]: 85.7% | growth [9]: 68.8% | growth [10]: 84.7% | growth [11]: 22.2% | growth [12]: 44.5% | growth [13]: 46.8% | growth [14]: 90.5% | growth [15]: 16.6% | growth [16]: 61.3% | growth [17]: 68.5% | growth [18]: 69.8% | growth [19]: 18.7% | growth [20]: 70.2%

NC1=NCc2nc3ccccc3c(=O)n2C1
growth [1]: 113% | growth [2]: 87.3% | growth [3]: 104% | growth [4]: 85.7% | growth [5]: 91.4% | growth [6]: 112% | growth [7]: 96.1% | growth [8]: 107% | growth [9]: 95.1% | growth [10]: 102% | growth [11]: 99.2% | growth [12]: 103% | growth [13]: 98.6% | growth [14]: 106% | growth [15]: 103% | growth [16]: 112% | growth [17]: 107% | growth [18]: 92.3% | growth [19]: 99.3% | growth [20]: 117%

COc1cc(/C=C/C(=O)N2CCN(C(=O)c3cc(OC)c(OC)c(OC)c3)CC2)ccc1OCCCN1C(=O)c2cccc3cccc(c23)C1=O
growth [1]: 79.1% | growth [2]: 78.7% | growth [3]: 125% | growth [4]: 101% | growth [5]: 74.2% | growth [6]: 90.6% | growth [7]: 71.9% | growth [8]: 99.9% | growth [9]: 101% | growth [10]: 99.3% | growth [11]: 72% | growth [12]: 91.8% | growth [13]: 93.1% | growth [14]: 99.5% | growth [15]: 83.4% | growth [16]: 25.5% | growth [17]: 75.5% | growth [18]: 64.3% | growth [19]: 68.8% | growth [20]: 81.9%

COc1cc(N=Nc2cc(Cc3ccc(N(C)C)cc3)c(N)cc2N(C)C)c2ncccc2c1
growth [1]: -48.7% (active) | growth [2]: -36.8% (active) | growth [3]: -17.6% (active) | growth [4]: -45.1% (active) | growth [5]: -79.7% (active) | growth [6]: 17.3% | growth [7]: 11.8% | growth [8]: -85.8% (active) | growth [9]: -33% (active) | growth [10]: -15.7% (active) | growth [11]: -13.2% (active) | growth [12]: -65.4% (active) | growth [13]: 28.1% | growth [14]: 6.94% (active) | growth [15]: -54.8% (active) | growth [16]: 3.89% (active) | growth [17]: -13.8% (active) | growth [18]: -34% (active) | growth [19]: -83.2% (active) | growth [20]: 15.7%

COc1ccc2c(c1)CCCN2c1c2ccccc2nc2ccccc12
growth [1]: 5.71% (active) | growth [2]: 9.39% (active) | growth [3]: 55.3% | growth [4]: 6.06% (active) | growth [5]: 27.1% | growth [6]: 33.7% | growth [7]: 8.45% (active) | growth [8]: -26.4% (active) | growth [9]: 71.2% | growth [10]: 3.64% (active) | growth [11]: 12.5% | growth [12]: 8.43% (active) | growth [13]: 0.187% (active) | growth [14]: 34.6% | growth [15]: 14.1% | growth [16]: 15.9% | growth [17]: 2.04% (active) | growth [18]: 5.34% (active) | growth [19]: 12.2% | growth [20]: 47%

Cn1c(=O)c2c(nc(Cl)n2CCl)n(C)c1=O
growth [1]: 113% | growth [2]: 21.3% | growth [3]: 75.6% | growth [4]: 105% | growth [5]: 53% | growth [6]: 104% | growth [7]: 112% | growth [8]: 103% | growth [9]: 84.5% | growth [10]: 12.4% | growth [11]: 13.6% | growth [12]: 80.9% | growth [13]: 94% | growth [14]: 100% | growth [15]: 96% | growth [16]: 98.5% | growth [17]: 88.1% | growth [18]: 94.7% | growth [19]: -0.952% (active) | growth [20]: 55%

CCOC(=O)c1c(-c2ccc(Cl)cc2)c(C#N)c(=O)n(-c2ccccc2CC)c1N
growth [1]: 93.5% | growth [2]: 77.6% | growth [3]: 100% | growth [4]: 90.8% | growth [5]: 111% | growth [6]: 86.8% | growth [7]: 74.3% | growth [8]: 100% | growth [9]: 113% | growth [10]: 105% | growth [11]: 89.7% | growth [12]: 110% | growth [13]: 89.8% | growth [14]: 120% | growth [15]: 90% | growth [16]: 77.5% | growth [17]: 85.1% | growth [18]: 68.8% | growth [19]: 95% | growth [20]: 99.3%

Cc1ccc2nc(C)c(-c3nnc(SCc4ccc(C#N)cc4)o3)n2c1
growth [1]: 112% | growth [2]: 38% | growth [3]: 101% | growth [4]: 74.2% | growth [5]: 89.5% | growth [6]: 96.6% | growth [7]: 92.9% | growth [8]: 88.3% | growth [9]: 119% | growth [10]: 102% | growth [11]: 79.6% | growth [12]: 115% | growth [13]: 77.7% | growth [14]: 90.7% | growth [15]: 95.3% | growth [16]: 109% | growth [17]: 92.9% | growth [18]: 74.4% | growth [19]: 93.2% | growth [20]: 100%

O=C1/C(=C/c2ccccc2)CCc2nc3ccccc3c(/C=C/c3ccc(Cl)cc3)c21
growth [1]: 98.1% | growth [2]: 82% | growth [3]: 105% | growth [4]: 86.6% | growth [5]: 96.3% | growth [6]: 87.5% | growth [7]: 96.3% | growth [8]: 99.3% | growth [9]: 82.8% | growth [10]: 86.6% | growth [11]: 69.4% | growth [12]: 81.3% | growth [13]: 76.5% | growth [14]: 96.3% | growth [15]: 93.2% | growth [16]: 79.6% | growth [17]: 89.8% | growth [18]: 73% | growth [19]: 84.7% | growth [20]: 91.8%

CN1CCN(CC(=O)Nc2nc(-c3cccc(NS(=O)(=O)c4cccc5c(N(C)C)cccc45)c3)cs2)CC1
growth [1]: 81.3% | growth [2]: 9.93% (active) | growth [3]: 84% | growth [4]: 50.3% | growth [5]: 70.4% | growth [6]: 76.9% | growth [7]: 62.1% | growth [8]: 75.6% | growth [9]: 91.2% | growth [10]: 102% | growth [11]: 42.6% | growth [12]: 35.2% | growth [13]: 74.3% | growth [14]: 73.3% | growth [15]: 65.9% | growth [16]: 42.2% | growth [17]: 48.9% | growth [18]: 54% | growth [19]: 29.7% | growth [20]: 78.2%

COC(=O)[C@]12CC[C@@H](C)[C@H](C)[C@@H]1C1=CC[C@@H]3[C@@]4(C)C(C=O)=C[C@@](C)(COC(C)=O)C4=CC[C@@]3(C)[C@]1(C)CC2
growth [1]: -6.88% (active) | growth [2]: 5.59% (active) | growth [3]: -65.5% (active) | growth [4]: -26.6% (active) | growth [5]: -58.9% (active) | growth [6]: -3.01% (active) | growth [7]: 0.263% (active) | growth [8]: -50.8% (active) | growth [9]: -41.3% (active) | growth [10]: -48.4% (active) | growth [11]: -41.6% (active) | growth [12]: -31.5% (active) | growth [13]: 15.7% | growth [14]: 29.8% | growth [15]: -25.8% (active) | growth [16]: 12.7% | growth [17]: -36.6% (active) | growth [18]: -11.1% (active) | growth [19]: -93.7% (active) | growth [20]: -60.2% (active)

C=C(C)[C@@H]1CC=C2c3sc(-c4ccc(C)cc4)nc3C[C@@H](C)[C@]2(C)C1
growth [1]: 114% | growth [2]: 97% | growth [3]: 104% | growth [4]: 107% | growth [5]: 113% | growth [6]: 99.7% | growth [7]: 104% | growth [8]: 102% | growth [9]: 105% | growth [10]: 100% | growth [11]: 104% | growth [12]: 98.8% | growth [13]: 87.4% | growth [14]: 101% | growth [15]: 97.5% | growth [16]: 95.5% | growth [17]: 101% | growth [18]: 93.2% | growth [19]: 95.3% | growth [20]: 103%
